Laboratory results from PubChem BioAssay AID2221 (Broad Institute, 2009).
In all, about 290,000 compounds went through this assay and about 2,200 (0.76%) were called active. This excerpt belongs to a sample that is enriched for actives. Values without a mark were called inactive. No stated cut-off is given here; in the data, active means inhibition above about 30%; inconclusive means no clear call, values can overlap the other calls; inactive means below that.

Biological target: Protein RecA (Mycobacterium tuberculosis (strain ATCC 25618 / H37Rv)) (UniProt P9WHJ3)
Test: Mtb RecA intein splicing inhibitors, primary screen, biochemical, fluorescence, HTS (AID 2221);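 further: 0% = vehicle wells and 100% = reference inhibitor control wells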
Conditions: cell-free RecA intein splicing, active compounds read high, concentration not given here

Sequence of Protein RecA (Mycobacterium tuberculosis (strain ATCC 25618 / H37Rv)) (P9WHJ3 whole entry, looked up): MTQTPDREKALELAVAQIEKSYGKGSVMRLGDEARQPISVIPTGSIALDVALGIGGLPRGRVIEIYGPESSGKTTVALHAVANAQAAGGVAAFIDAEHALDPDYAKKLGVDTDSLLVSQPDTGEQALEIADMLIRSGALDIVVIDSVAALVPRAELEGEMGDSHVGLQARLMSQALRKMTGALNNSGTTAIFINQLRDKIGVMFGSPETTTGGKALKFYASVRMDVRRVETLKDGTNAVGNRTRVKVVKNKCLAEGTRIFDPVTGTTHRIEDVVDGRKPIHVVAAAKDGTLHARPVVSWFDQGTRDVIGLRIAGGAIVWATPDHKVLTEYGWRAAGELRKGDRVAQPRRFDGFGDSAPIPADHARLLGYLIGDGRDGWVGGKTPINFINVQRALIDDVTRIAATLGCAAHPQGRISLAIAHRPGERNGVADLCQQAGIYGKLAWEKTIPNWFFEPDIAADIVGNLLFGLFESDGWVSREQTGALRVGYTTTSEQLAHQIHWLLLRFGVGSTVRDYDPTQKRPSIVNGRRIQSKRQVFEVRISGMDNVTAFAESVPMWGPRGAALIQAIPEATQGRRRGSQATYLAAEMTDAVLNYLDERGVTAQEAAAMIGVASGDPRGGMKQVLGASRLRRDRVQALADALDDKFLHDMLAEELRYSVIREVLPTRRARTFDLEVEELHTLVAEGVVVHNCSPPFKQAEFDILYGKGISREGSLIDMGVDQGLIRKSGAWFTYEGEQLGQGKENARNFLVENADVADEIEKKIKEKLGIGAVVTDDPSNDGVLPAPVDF

Row | Structure (SMILES) | inhibition
1 | Cc1ccc(OCc2nc3ccccc3n2C)cc1 | 1.88%
2 | O=C1c2cccc3c([N+](=O)[O-])ccc(c23)C(=O)N1CC1CCCO1 (stereo unspecified) | -70.4%
3 | CCCC(O)(CCC)C(=O)NN(C(=O)CCl)c1cccc(C)c1 | 18.1%
4 | Cc1[nH][nH]c(=O)c1C(c1ccc(-c2ccc(Cl)cc2)o1)c1c(C)[nH][nH]c1=O | -2.86%
5 | CNC(=O)COC(=O)c1cc(-c2ccc(OC)cc2)nc2ccccc12 | -2.37%
6 | COc1cccc(CN(C)C(=O)CC23CC4CC(CC(C4)C2)C3)c1OC | 9.37%
7 | CCc1ccc2c(c1)cc(CN(C(=S)Nc1ccccc1Cl)C1CC1)c1nnnn12 | -0.332%
8 | O=C1c2oc3ccc(Br)cc3c(=O)c2C(c2cccc(F)c2)N1CCO (stereo unspecified) | 1.67%
9 | CN(c1cccc(NC(=O)Nc2ccc(Cl)cc2)c1)S(C)(=O)=O | 4.89%
10 | CCOc1ccc(NC(=O)C2CCN(C(=O)N3CCOc4ccccc43)CC2)cc1 | 2.39%
11 | Cc1ccccc1Cn1c(=O)[nH]c2ccccc21 | 3.55%
12 | CCC(=C/c1sc2ccc3ccccc3c2[n+]1C)/C=C1\Sc2ccc3ccccc3c2N1C | -0.0609%
13 | CC1=NN(c2cccc(Cl)c2)C(=O)C12CC(C)=C(C)CS2 (stereo unspecified) | 31.7% (active)
14 | CC(C)[C@H](NC(=O)OCc1ccccc1)C(=O)OCc1ccccc1 | 7.54%
15 | Cn1c(SCC(=O)c2ccccc2)ncc(C(=O)Nc2ccc(F)cc2)c1=O | -0.487%
16 | COc1ccccc1N1CCN(S(=O)(=O)c2ccc(Cl)cc2)CC1 | 13.3%
17 | CC(=O)c1ccc(NC(=O)c2ccc3c(Cl)c4c(nc3c2)CCCC4)cc1 | -0.115%
18 | CC1=NNC(=O)C1Cc1c(Cl)cccc1Cl (stereo unspecified) | 90.8% (active)
19 | Cc1[nH]n(C)c(=O)c1C(=O)c1c(-c2c(Cl)cccc2Cl)noc1C | 77.1% (active)
20 | CCCc1[nH]nc2c1C(C1CC=CCC1)C(C#N)=C(N)O2 (stereo unspecified) | 4.97%
21 | NC(=O)C[C@@H]1NC(=O)CNC(=O)c2cc([N+](=O)[O-])cc(I)c2NCCC(C(N)=O)NC1=O (stereo partly specified) | 1.58%
22 | Cc1csc(CN(C)C(=O)CC2C(=O)NCCN2CC(C)(C)C)n1 (stereo unspecified) | -5.7%
23 | Cc1cc2[nH]ncc2cc1NC(=S)NC(=O)c1ccccc1 | 38.6% (active)
24 | COc1ccc(-c2cc(C(=O)n3cnc4ccccc43)c3ccccc3n2)cc1 | 37.7% (active)

Row | Structure (SMILES) | inhibition
25 | COc1ccc(NC(=O)/C(Cl)=C(/Cl)S(=O)Cc2ccc(C)cc2)cn1 (stereo unspecified) | 89% (active)
26 | CC(OC(=O)c1ccccc1OCc1ccc(Cl)cc1)C(N)=O (stereo unspecified) | -4.29%
27 | CC(=O)Nc1ccc(N2C(=O)CC(Sc3nccc(C)n3)C2=O)cc1 (stereo unspecified) | -1.08%
28 | COC(=O)CC1=NN(c2nc(C)cc(C)n2)C(=O)C1 | 36.2% (active)
29 | CC1=NN(c2ccccc2)C(=O)C1C(=O)c1ccc([N+](=O)[O-])cc1 (stereo unspecified) | 5.51%
30 | CCOC(=O)c1c(NC(=O)CCl)sc(C(=O)N(CC)CC)c1C | 46.7% (active)
31 | COc1ccc(-c2csc(Cc3nc(O)cs3)n2)cc1 | 8.96%
32 | COc1ccc(C2C(C#N)=C(N)Oc3cc(N)ccc32)cc1OC (stereo unspecified) | -13.5%
33 | CC(=O)c1sc(NC(=O)C2=NN(c3ccccc3)C(=O)CC2)nc1C | -1.59%
34 | CN(C)c1ccc(C=NCCc2ccc(S(N)(=O)=O)cc2)cc1 | -4.96%
35 | Cc1cc(C)c(NC(=O)CN2C(=O)NC(Cc3ccccc3)C2=O)c(C)c1 (stereo unspecified) | 0.835%
36 | C=CCOc1ccc(/C=C2/C(=O)ON=C2C)cc1OCC | 0.545%
37 | Cc1cc(C)n2nc(C(=O)NC(C)(C)C)nc2n1 | -3.67%
38 | O=C(Nc1ccc(F)cc1)C(=O)c1cn(CC(=O)N2CCOCC2)c2ccccc12 | -4.57%
39 | COc1cc(C(=S)N2CCOCC2)cc(OC)c1OC(=O)c1cc([N+](=O)[O-])cc([N+](=O)[O-])c1 | -0.59%
40 | CCN(CC)c1ccc([N+](=O)[O-])c2cccnc12 | 14.5%
41 | CCCc1[nH]nc2c1C(c1ccc(OC(=O)c3ccco3)cc1)C(C#N)=C(N)O2 (stereo unspecified) | 81.6% (active)
42 | Cc1[nH]c2ccccc2c1C(=O)CN1CCCC(C)C1 (stereo unspecified) | -2.48%
43 | CCOc1ccc(C(CC(=O)O)NC(=O)Cc2ccccc2)cc1OC (stereo unspecified) | -1.09%
44 | N#CCc1c(C#N)c(N)nc(N2CCCC2)c1C#N | 0.638%
45 | CCn1nnnc1SCC(=O)Nc1ccc(N(C)C)cc1 | -2.84%
46 | COc1ccc(N(C(=O)c2snc(C(N)=O)c2N)C(C(=O)NC2CCCC2)c2ccc(C)o2)c(OC)c1 (stereo unspecified) | 5.96%
47 | CCC1=C(C(=O)OC)C(c2cc(OC)ccc2OC)C(C#N)=C(N)O1 (stereo unspecified) | -1.35%
48 | CCOP(=O)(OCC)C(Nc1ccc([N+](=O)[O-])cc1)c1ccc(Cl)cc1 (stereo unspecified) | 5.51%

Row | Structure (SMILES) | inhibition
49 | O=C(CN1CCc2cc3c(cc2C1)OCCCO3)Nc1ccccc1 | 1.99%
50 | CCn1c(CC(=O)Nc2ccccc2)nnc1SCC(=O)N1CCOCC1 | -3.34%
51 | C=CS(=O)c1sc(Cl)c(N2CCOCC2)c1[N+](=O)[O-] (stereo unspecified) | 33.8% (active)
52 | Cc1nnc(SCC(=O)N2CCOCC2)[nH]c1=O | -0.0115%
53 | Cc1ccc(Nc2nc(CSc3nnc(-c4ccncc4)n3-c3ccccc3C)cs2)cc1 | 16.7%
54 | CC1=NN(Cc2ccccc2)C(=O)/C1=C/c1ccc(N(C)C)cc1 | 42.9% (active)
55 | O=C(Cc1ccc2c(c1)CCCC2)Nc1ccccc1Cl | 5.79%
56 | CCOC(=O)c1c(C)[nH]c2c1-c1ccccc1C(=O)C2=O | 97.6% (active)
57 | COc1ccc(-c2nnc(SCC(=O)c3ccc4c(c3)OCCO4)o2)cc1 | 0.107%
58 | CCc1ccc(C2C(C#N)=C(N)Oc3n[nH]c(CC(=O)OC)c32)cc1 (stereo unspecified) | 63.8% (active)
59 | COC(=O)C1=C(C)OC(N)=C(C#N)C1c1cc(OC)ccc1OC (stereo unspecified) | -1.82%
60 | O=C(CCNS(=O)(=O)c1cccs1)N1CCN(c2ccc(F)cc2)CC1 | -0.494%
61 | COc1ccc(N(CC(=O)NCC2CCCO2)C(=O)CCC(=O)Nc2nccs2)c(OC)c1 (stereo unspecified) | 1.28%
62 | Cn1c2ccccc2n2c(=O)c(=O)n(CC(=O)c3ccc(F)cc3)nc12 | -7.28%
63 | Cc1ccsc1/C=N/NC(=O)Cc1cc(=O)[nH][nH]1 | 93.6% (active)
64 | CN1c2ccc(C=O)c3c(C=O)ccc(c23)N(C)C1(C)C | 63.9% (active)
65 | CN(c1ccc(OCC(=O)O)cc1)S(=O)(=O)c1ccc2ccccc2c1 | 1.36%
66 | CN(C)c1ccc(C=C2C(=O)OC3(CCCC3)OC2=O)cc1 | -3.67%
67 | NC(=O)CC[C@@H]1NC(=O)[C@H](CO)NC(=O)c2cc([N+](=O)[O-])cc(I)c2NCC[C@@H](C(N)=O)NC1=O | 30.3% (active)
68 | O=C(Nc1ccc(Cl)cc1)C1c2cccc[n+]2CC(=O)N1Cc1ccc2c(c1)OCO2 (stereo unspecified) | 36.5% (active)
69 | Cc1ccc(NC(=O)OCc2cncs2)cc1 | -1.45%
70 | Cc1cc(C=O)c(C)n1-c1ccc(NC2CCCCC2)c([N+](=O)[O-])c1 | 15.3%
71 | COc1ccc(-c2nnc(SCc3cccnc3)o2)cc1 | -3.4%
72 | Cc1ccc(CC2C(=O)N(c3ccc(F)cc3)C(=O)C2C)cc1 (stereo unspecified) | -0.367%

Row | Structure (SMILES) | inhibition
73 | O=C(Cc1ccccc1)Nc1cccc(NC(=O)c2ccccc2)c1 | -3.56%
74 | Cn1cnc2c1c(=O)n(Cc1ccccc1C#N)c(=O)n2C | -5.24%
75 | Cc1cc(C)cc(NC(=O)C2CCN(c3nc(C)cc(C)n3)CC2)c1 | -1.54%
76 | CC(OC(=O)CNC(=O)c1cccc(F)c1)C(=O)NC1CCCCC1C (stereo unspecified) | -0.912%
77 | CCOC(=O)C1=C(CC)OC(N)=C(C#N)C1c1ccc(F)cc1F (stereo unspecified) | -3.52%
78 | COC(=O)c1ccc(-n2cnc3ccccc32)nc1 | -0.81%
79 | Cc1ccc(-n2c(=O)cc(N3CCN(Cc4ccccc4)CC3)[nH]c2=O)cc1 | -1.51%
80 | CN(C)c1ccc(NC(=O)c2ccncc2)c2ccccc12 | 32.8% (active)
81 | CCC(c1nnnn1Cc1ccccc1)N(Cc1cc2cc(OC)ccc2[nH]c1=O)CC1CCCO1 (stereo unspecified) | -10.9%
82 | COc1ccccc1NC(=O)/C=C/C(=O)O | -1.49%
83 | Cc1ccc(CNC(=O)COc2ccc3c(c2)CCC3)cc1 | 1.94%
84 | CC(=O)n1c(C=Nc2ccccc2)c(O)c2ccccc21 | -25.1%
85 | O=C(CN1CCCC1)Nc1sc2c(c1C(=O)Nc1ccccc1)CCCC2 | -1.42%
86 | COc1cc(C(=O)NCc2ccc3c(c2)cc(C)n3C)cc(OC)c1OC | 1.47%
87 | COc1cc(CC(=O)N/N=C/c2ccccc2)c([N+](=O)[O-])cc1OC | -1.27%
88 | C/C(=N\NC(=O)COc1ccc(C)cc1[N+](=O)[O-])c1ccc2c(c1)OCCO2 | 1.11%
89 | NC1=NN(c2cccc(C(=O)O)c2)C(=O)C1 | 83.8% (active)
90 | O=C(COc1ccc(Cl)cc1Cl)NCCCNC(=O)c1cnccn1 | 1.17%
91 | CCOC(=O)N1CCN(C(c2cccnc2)c2ccc3cccnc3c2O)CC1 (stereo unspecified) | 9.76%
92 | CCOC(=O)CN1C(=O)C(=O)c2cc(C)ccc21 | 1.57%
93 | O=S(=O)(O)Oc1c[nH]c2ccccc12 | 75% (active)
94 | CCC(C)NC(=O)CCCc1ccccc1 (stereo unspecified) | -3.16%
95 | Cc1ccc(F)cc1NC(=O)Cc1nn(C)c(=O)c2ccccc12 | -33.8%
96 | CCN(CC)S(=O)(=O)c1ccc(Cl)c(NC(=O)c2ccncc2)c1 | -0.0873%
